Bioassay records from PubChem.
RORg inh: blocks mouse ROR gamma transcriptional activity; P51450; Drosophila S2 Gal4-RORgamma UAS-luciferase reporter, 20 h; Potency, µM (top dose mostly 53.6 µM), actives largely listed as inhibitors; 310,000 compounds, 5.4% hits; AID 2551; note: nearly all actives have a fitted effect of over 60% in size
Target sequence (P51450 whole entry, looked up, the tested form may be a part): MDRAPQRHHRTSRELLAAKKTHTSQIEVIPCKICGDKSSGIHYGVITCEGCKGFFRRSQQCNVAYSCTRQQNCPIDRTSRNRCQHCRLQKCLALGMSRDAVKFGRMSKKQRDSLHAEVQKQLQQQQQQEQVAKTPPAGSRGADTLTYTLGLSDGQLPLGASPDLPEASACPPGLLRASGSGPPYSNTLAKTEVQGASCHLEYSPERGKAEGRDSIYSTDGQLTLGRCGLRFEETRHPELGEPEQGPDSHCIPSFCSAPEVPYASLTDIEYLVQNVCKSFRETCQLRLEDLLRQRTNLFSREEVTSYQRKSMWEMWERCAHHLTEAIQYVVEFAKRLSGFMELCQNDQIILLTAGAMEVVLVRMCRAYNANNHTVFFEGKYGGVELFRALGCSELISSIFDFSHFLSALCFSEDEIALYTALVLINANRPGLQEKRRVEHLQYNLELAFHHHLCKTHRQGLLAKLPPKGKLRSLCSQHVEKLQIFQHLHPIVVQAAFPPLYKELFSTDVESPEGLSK
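Luciferase reporter read in Schneider cells carrying Gal4-RORγ (mouse) and UAS-Photinus luciferase; cells given compound 1 h before 700 uM copper sulfate induction, then incubated 20 h at ambient temperature.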
IL-1B inflam inh: blocks inflammasome-driven IL-1 beta release; THP-1 LPS/ATP IL-1B secretion, AlphaLISA, 16 h; hits give low values; activity change, % at 57.5 µM; 360,000 compounds, 4.7% hits; in the data active = activity change below about -50%; inconclusive = mostly about -30% to -49%
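THP-1 cells pretreated 1 hr with compounds (up to 57.5 uM final), then stimulated with LPS (250 ng/mL final) plus ATP (1.25 mM final); secreted IL-1B measured by AlphaLISA after 16 hr, decreased signal indicating inhibition.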
ELG1 DNA repair: ELG1-dependent DNA repair inhibition; HEK293T ELG1-luciferase reporter, luminescence, 16 h; DNA damage induced by 5-fluorouridine; Potency, µM (doses to about 46.1 µM), most hits filed as inhibitors; 330,000 compounds, 2.3% hits; note: nearly all actives have a fitted effect of over 55% in size
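In this reporter screen, reduction of luminescence relative to DMSO vehicle indicated activity. Compounds and 5-fluorouridine were added together to 2,000 cells per well, incubated for 16 hr at 37 °C, then developed with ONE-Glo.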
TDP1 cell CPT: growth inhibition of DT40 Tdp1-/-;hTDP1 cells with camptothecin (screen for TDP1 inhibitors); 420,000 compounds, 12% hits; Potency, µM (titrated, usually from 46.2 µM), hits mostly inhibitors; chicken DT40 Tdp1-/-;hTDP1 cells + 20 nM CPT, ATP luminescence, 48 h; AID 686979; note: nearly all actives have a fitted effect of over 55% in size
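Chicken DT40 Tdp1-/- cells stably complemented with human TDP1 were seeded at 400 cells/well in medium containing 20 nM camptothecin, exposed to pin-transferred compounds, and grown at 37 °C for at least 48 hr. Viability was read as ATP luminescence.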
DT40 TDP1 no CPT: qHTS for Inhibitors of human tyrosyl-DNA phosphodiesterase 1 (TDP1): qHTS in cells in absence of CPT; DT40 Tdp1-/- hTDP1 cells, no CPT, ATP luminescence, 48 h; Potency, µM (titrated, usually from 46.2 µM), usual class: inhibitors; 420,000 compounds, 15% hits; AID 686978, 2013; note: nearly all actives have a fitted effect of over 55% in size
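A cellular qHTS used chicken DT40 cells lacking endogenous Tdp1 but carrying stably transfected human TDP1. Compounds were applied without camptothecin, and cell growth kinetics were judged by ATP-dependent luminescence after ≥48 hr.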
VP16 counter: inhibits Gal4-VP16 luciferase reporter, ROR gamma counter-screen; Drosophila S2 Gal4-VP16 UAS-luciferase, luminescence, 20 h; Potency, µM (titrated, usually from 53.6 µM), hits mostly inhibitors; 310,000 compounds, 3.5% hits;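 note: Gal4-VP16 expression switched on by copper sulfate through the metallothionein promoter; nearly all actives have a fitted effect of over 50% in size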
Of the large screens only hits and unclear results are named; the others gave an inactive call; ! = not confirmed by another sample. The list is not random: actives were taken first. Their share in the collection is about 21%. Unless noted, calls come from the whole dose curve; as a rule, active = well fitted curve in the direction sought with a large enough effect; inconclusive = small, poorly fitted or top-dose-only effect, or another doubt; inactive = no such curve, though single readings can be large; an effect the other way counts as inactive or inconclusive.

COc1ccccc1C1CC(c2ccccc2)Nc2ncnn21 (stereo unspecified)	TDP1 cell CPT 8.2µM, DT40 TDP1 no CPT 23.1µM
Cc1nc(-c2ccc(S(=O)(=O)Nc3ccc(C)c(N(C)C)c3)cc2)co1	TDP1 cell CPT 7.3µM, DT40 TDP1 no CPT 18µM (no result: RORg inh, IL-1B inflam inh, ELG1 DNA repair, VP16 counter)
CC(Nc1nc(-c2ccncc2)nc2ccccc12)c1ccccc1 (stereo unspecified)	RORg inh inconclusive, TDP1 cell CPT 18µM, DT40 TDP1 no CPT 18µM
O=C(CNC(=S)NC(=O)c1ccccc1Br)c1ccccc1	none
COC(=O)[C@@H]1CCCN1C(=O)c1c(OC)cc(=O)n2c1CCN(Cc1ccc3c(c1)OCCO3)CC2	none (no result: RORg inh, IL-1B inflam inh, ELG1 DNA repair, VP16 counter)
CCc1noc(C)c1C(=O)N1CCCSC1=Nc1ccccc1Cl	DT40 TDP1 no CPT inconclusive (no result: RORg inh, VP16 counter)
Cc1cc(=O)c2cc(C(=O)Nc3ccc(F)cc3)ccc2[nH]1	none (no result: RORg inh, IL-1B inflam inh, ELG1 DNA repair, VP16 counter)
S=c1[nH]nc(-c2cc3ccccc3o2)n1Cc1ccccc1	RORg inh 0.631µM, TDP1 cell CPT inconclusive, DT40 TDP1 no CPT inconclusive, VP16 counter 1.78µM
COC(=O)C(Cc1ccc(O)cc1)NC(=O)NC12CC3CC(CC(C3)C1)C2 (stereo unspecified)	IL-1B inflam inh -63, DT40 TDP1 no CPT inconclusive
COc1cc(NC(=O)CN(C)CCOc2ccccc2)c(C)cc1[N+](=O)[O-]	TDP1 cell CPT inconclusive, DT40 TDP1 no CPT inconclusive
Cc1ccc(C)c(N2CCN(C(=O)c3cc4ccc5cccnc5c4[nH]3)CC2)c1	TDP1 cell CPT 29µM, DT40 TDP1 no CPT inconclusive (no result: RORg inh, IL-1B inflam inh, ELG1 DNA repair, VP16 counter)
Cc1ccc(C)c(CN2CCC(CNC(=O)Nc3cccc(Cl)c3C)CC2)c1	IL-1B inflam inh -65, TDP1 cell CPT inconclusive, DT40 TDP1 no CPT inconclusive
CC[N+](CC)(CC)CC(=O)Nc1c(C)cccc1C	TDP1 cell CPT 18µM! (no result: ELG1 DNA repair)
N#Cc1nc(-c2ccc(OCc3ccc(Cl)cc3)cc2)oc1N1CCCCC1	DT40 TDP1 no CPT inconclusive (no result: RORg inh, IL-1B inflam inh, ELG1 DNA repair, VP16 counter)
CCC(c1ccccc1)c1noc(CCN(CC)CC)n1 (stereo unspecified)	TDP1 cell CPT inconclusive, DT40 TDP1 no CPT inconclusive (no result: RORg inh, ELG1 DNA repair, VP16 counter)
COc1ccc(C(C)(NC(C)=O)c2nc(-c3cccnc3)cs2)cc1 (stereo unspecified)	TDP1 cell CPT inconclusive (no result: RORg inh, ELG1 DNA repair, VP16 counter)
C/C(=N\NC1=NCCN1)c1ccccc1	DT40 TDP1 no CPT inconclusive
O=C(NCc1ccccc1)c1ccc(C2SCC(=O)N2Cc2ccccc2)cc1 (stereo unspecified)	ELG1 DNA repair 16µM, DT40 TDP1 no CPT inconclusive, VP16 counter inconclusive
COc1ccccc1NC(=S)NCC1CCCCC1	RORg inh 4.47µM, TDP1 cell CPT inconclusive, DT40 TDP1 no CPT inconclusive, VP16 counter 12.6µM
C=C1C(=O)CC2=C1[C@](Cc1ccc(F)cc1)(C(=O)OC)N(C(=O)c1ccccc1)C2	TDP1 cell CPT 18µM, DT40 TDP1 no CPT 21µM (no result: RORg inh, ELG1 DNA repair, VP16 counter)
O=C(Nc1ccccc1N1CCCCC1)c1ccc(-c2cc(Cl)ccc2Cl)o1	none (no result: RORg inh, ELG1 DNA repair, VP16 counter)
O=Cc1ccccc1C=O	TDP1 cell CPT 9.4µM, DT40 TDP1 no CPT inconclusive (no result: IL-1B inflam inh, ELG1 DNA repair)
CCN(CC)CCCNC(=O)c1oc2ccc(S(=O)(=O)N3CC(C)CC(C)C3)cc2c1C (stereo unspecified)	IL-1B inflam inh -52, TDP1 cell CPT inconclusive, DT40 TDP1 no CPT 18µM
CCCn1c(C(C)Nc2nc(-c3cccc(Br)c3)cs2)nc2ccccc21 (stereo unspecified)	RORg inh 4.5µM, ELG1 DNA repair inconclusive, TDP1 cell CPT inconclusive, DT40 TDP1 no CPT inconclusive, VP16 counter inconclusive
CCOC(=O)C1=C(C)NC(=S)NC1c1cc(C)sc1C (stereo unspecified)	none
COc1ccc(/C=N/NS(=O)(=O)c2ccccc2)cc1OS(=O)(=O)c1ccc(C)cc1	RORg inh inconclusive, TDP1 cell CPT inconclusive, DT40 TDP1 no CPT 18µM
O=NN(Cc1cccnc1)C(=O)NC1CCCCC1	TDP1 cell CPT inconclusive, DT40 TDP1 no CPT inconclusive (no result: RORg inh, ELG1 DNA repair, VP16 counter)
Cn1nccc1-c1cc(Cl)cc(Cl)c1O	RORg inh inconclusive, VP16 counter 31.6µM (no result: IL-1B inflam inh)
COc1ccccc1CNC(=S)NC1CCCC1	RORg inh 5.62µM, VP16 counter 7.08µM
S=C1NCN(Cc2cccnc2)CN1Cc1ccccc1	RORg inh inconclusive, DT40 TDP1 no CPT inconclusive
CN(C)c1ccc(-c2nc(Nc3ccncc3)c3ccccc3n2)cc1	RORg inh inconclusive, TDP1 cell CPT 9.2µM, DT40 TDP1 no CPT 5.8µM, VP16 counter 16µM (no result: IL-1B inflam inh, ELG1 DNA repair)
COc1ccc(CNC(=O)C(CCSC)NC(=O)c2ccco2)cc1 (stereo unspecified)	none
Cc1cc(C)n(CCC(=O)N/N=C/c2ccccc2O)n1	RORg inh 1.3µM, ELG1 DNA repair inconclusive, TDP1 cell CPT 12µM, DT40 TDP1 no CPT 12µM, VP16 counter 1.3µM
O=C(NCCc1ccc(Cl)cc1)C1CCCN(S(=O)(=O)N2CCCCCC2)C1 (stereo unspecified)	TDP1 cell CPT 18.4µM, DT40 TDP1 no CPT 16.4µM
O=C(O)CCCCCCCCCCCNC(=O)NC12CC3CC(CC(C3)C1)C2	ELG1 DNA repair inconclusive (no result: RORg inh, VP16 counter)
CCCN(CC(=O)Nc1ccccc1C)C(=O)c1ccc(C)c(S(=O)(=O)N2CCCCC2)c1	none (no result: RORg inh, VP16 counter)
